This is one part of a sample in which hits are shown more often than they occur.
TbREL1 primary: TbREL1 RNA ligase inhibitors, primary screen, biochemical, FRET fluorescence | AID 1117264, 2014 | TbREL1 RNA ligation | hit rate 0.49% among 89,000 | RNA-editing ligase 1, mitochondrial (Trypanosoma brucei brucei), P86926 | inhibition, % at 9.66 µM;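 active means inhibition above the mean inhibition across all screened compounds plus 3 SD, cut at about 11% in these data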;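 further: 0% = plate median of test wells and 100% = NSC42067 control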
Target sequence (P86926 whole entry, looked up): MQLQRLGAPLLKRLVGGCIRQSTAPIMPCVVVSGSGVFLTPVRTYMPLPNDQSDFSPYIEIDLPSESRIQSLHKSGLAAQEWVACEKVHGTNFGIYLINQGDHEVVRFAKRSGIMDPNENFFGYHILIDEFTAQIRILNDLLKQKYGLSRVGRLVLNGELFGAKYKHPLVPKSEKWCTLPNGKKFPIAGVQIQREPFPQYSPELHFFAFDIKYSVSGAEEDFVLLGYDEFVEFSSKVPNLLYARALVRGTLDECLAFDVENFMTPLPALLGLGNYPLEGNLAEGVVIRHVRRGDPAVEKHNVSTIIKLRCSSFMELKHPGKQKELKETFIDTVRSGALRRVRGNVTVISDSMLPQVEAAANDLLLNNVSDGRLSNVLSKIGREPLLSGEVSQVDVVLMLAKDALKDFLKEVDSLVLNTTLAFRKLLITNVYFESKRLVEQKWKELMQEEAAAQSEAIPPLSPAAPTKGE
TbREL1 conf: TbREL1 RNA ligase inhibitors, confirmation, biochemical, FRET fluorescence, triplicate; shares compounds with TbREL1 primary; TbREL1 RNA ligation; inhibition, % at 9.66 µM; hit rate 37% among 390; AID 1117282, 2014;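 active means mean inhibition across replicates above a set limit taken from the earlier primary screen, cut at about 11% in these data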;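 further: 0% = REL1 with substrate and DMSO and 100% = REL1 plus control inhibitor NSC42067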
* = called active by the depositor.

What do the screens show for `Cc1ccc(-c2nc(C3CCCN(S(=O)(=O)c4ccccc4)C3)no2)cc1` (configuration not stated)?
TbREL1 primary: 4.0

Results for Cc1nnc(SCC(=O)NC2CCCc3c2cnn3-c2ccc(F)cc2F)o1 (configuration not stated) ?
TbREL1 primary: -0.8

Results for COC(=O)[C@]12CCCCC=C1N(Cc1ccc(OC)cc1)C(=O)[C@@H]2CC(=O)NCCc1ccccc1OC ?
TbREL1 primary: -4.8

Results for CC(C)CNC(=O)OCc1cn(Cc2c(F)cccc2F)nn1 ?
TbREL1 primary: 0.5

How did Cc1nn(-c2ccccc2)c(C)c1/C=N\N1CCN(Cc2ccccc2Cl)CC1 do in these assays?
TbREL1 primary: 0.6

How did CCCC/C=C1/[C@@H](CC)N(Cc2ccc(OC)cc2OC)C2=N[C@H](c3ccccc3)CC(=O)N21 do in these assays?
TbREL1 primary: 1.6

How did O=C(COc1ccc2ccccc2c1)Nc1cccc2cccnc12 do in these assays?
TbREL1 primary: 1.5

Results for COC(=O)C1=C(C)N(Cc2ccccc2C(F)(F)F)C(=NCc2ccc(OC)cc2)NC1c1cccc(Cl)c1 (configuration not stated) ?
TbREL1 primary: 18.9*; TbREL1 conf: 18.1*

Results for COC(=O)C1=C(C)N(Cc2ccc(F)cc2)C(=S)NC1c1ccc(Cl)cc1 (configuration not stated) ?
TbREL1 primary: -1.4

Results for CCOc1ccc(S(=O)(=O)N(C)c2ccc(OCC(=O)Nc3ccc4[nH]c(=O)[nH]c4c3)cc2)cc1 ?
TbREL1 primary: 11.4*; TbREL1 conf: 3.0

Results for O=C(c1cc2ccccc2o1)N1CCN=C1SCc1cccc(F)c1 ?
TbREL1 primary: 0.4

What do the screens show for `Cc1ccc(S(=O)(=O)NCC2Cc3ccccc3N2S(=O)(=O)c2ccc(C)cc2)cc1` (configuration not stated)?
TbREL1 primary: -2.9

How did CSc1ccccc1NC(=O)CN(C)C(C)C(=O)Nc1ccc(C#N)cc1 (configuration not stated) do in these assays?
TbREL1 primary: 0.8

What do the screens show for `CCCCCCCCN1C(=O)[C@@H](CC(=O)NCCCOCCCC)C[C@@]2(C(=O)OC)C1=C[C@H](C(C)C)O[C@@H]2C1CC1`?
TbREL1 primary: -1.4

What do the screens show for `CN1C2=N[C@@H](c3cccc(C(F)(F)F)c3)CC(=O)N2/C(=C\c2ccccc2)[C@H]1c1ccccc1`?
TbREL1 primary: -2.9

How did COC(=O)C1=C(C)N(Cc2cccc(C(F)(F)F)c2)C(=NCc2ccc(OC)cc2)NC1c1ccc(F)cc1 (configuration not stated) do in these assays?
TbREL1 primary: 12.0*; TbREL1 conf: 13.7*

What do the screens show for `CCc1ccc(Oc2c(Cl)cnn(-c3ccc(C)cc3)c2=O)cc1`?
TbREL1 primary: 0.3

What do the screens show for `C[C@H]1COc2cc(Br)ccc2S(=O)(=O)N1Cc1cn(CC2CCCCC2)nn1`?
TbREL1 primary: -0.2

What do the screens show for `CCCCCCc1ccc(NC(=O)[C@@H]2CC=C[C@@H]3CCN(Cc4ccccc4)C(=O)[C@@H]32)cc1`?
TbREL1 primary: 1.4

Results for C[C@@H](CN1C2=NC[C@H](Cc3ccccc3)N2C[C@H]1Cc1ccc(O)cc1)NC(=O)CCC1CCCCC1 ?
TbREL1 primary: 9.3

What do the screens show for `Cc1ccc(NC(=O)CSc2nnc(-c3ccccc3F)n2-c2ccccc2)c(C)c1`?
TbREL1 primary: -1.5

What do the screens show for `CCN1C(=NCc2cc(OC)c(OC)c(OC)c2)N[C@@H](c2cccc(C(F)(F)F)c2)C(C(=O)OC)=C1C`?
TbREL1 primary: -0.3

What do the screens show for `Nn1c(SCC(=O)Nc2c(Cl)cccc2Cl)nncc1=O`?
TbREL1 primary: -0.7

Results for COC(=O)C1=C(C)N(Cc2ccccc2)C(=NCc2ccc(OC)cc2)N[C@H]1c1ccccc1 ?
TbREL1 primary: 9.9

How did COc1cc(NC(=O)NC2CCCCN(Cc3ccc(Cl)cc3)C2=O)cc(OC)c1 (configuration not stated) do in these assays?
TbREL1 primary: 3.3

Results for COC(=O)C1=C(C)N(Cc2ccccc2C(F)(F)F)C(=NCc2ccc(C(F)(F)F)cc2)NC1c1ccc(C(F)(F)F)cc1 (configuration not stated) ?
TbREL1 primary: 25.2*; TbREL1 conf: 23.2*

Results for O=C(c1cccnc1)N1CCN(Cc2cccc(Br)c2)CC1 ?
TbREL1 primary: 11.5*; TbREL1 conf: 5.8

What do the screens show for `CCCCCc1ccc(-c2n[nH]c(=O)c3ccccc23)cc1`?
TbREL1 primary: 3.4

How did COC(=O)c1cnn2c(C)c(Cc3cccc(F)c3)c(C)nc12 do in these assays?
TbREL1 primary: 15.7*; TbREL1 conf: 2.4

Results for CCN(C)C(=O)CN1C(=O)C2CCCCN2C(=O)c2ccccc21 (configuration not stated) ?
TbREL1 primary: 3.6

Results for O=C(O)c1cccc(NS(=O)(=O)c2cccc3cccnc23)c1 ?
TbREL1 primary: -0.3

Results for O=C(NCCCc1ccccc1)O[C@@H]1CC[C@@]23CCCN2C(=O)CCC[C@H]3C1 ?
TbREL1 primary: 5.3

Results for CC(C)[C@H]1/C(=C/C2CC2)N2C(=O)C[C@H](c3ccccc3)N=C2N1C ?
TbREL1 primary: -4.5

What do the screens show for `Clc1cc(Cl)cc(CNC2CCC23CCC(c2ccccc2)CC3)c1` (configuration not stated)?
TbREL1 primary: 0.9

How did S=C(NCc1ccccc1)NCc1ccco1 do in these assays?
TbREL1 primary: -1.1

Results for NC(=O)/C(=N\O)c1ccccc1 ?
TbREL1 primary: -0.1

How did CCCC(C)C(=O)NC1CCCCN(Cc2ccc(C)cc2)C1=O (configuration not stated) do in these assays?
TbREL1 primary: 2.9

How did COC(=O)[C@]12C[C@H](CC(=O)N3CCSCC3)C(=O)N(Cc3ccco3)C1=C[C@H](COCc1ccccc1)O[C@@H]2C do in these assays?
TbREL1 primary: 1.9

How did Nc1nnc(SCCN2C(=O)c3ccccc3C2=O)s1 do in these assays?
TbREL1 primary: 11.4*; TbREL1 conf: 3.1

What do the screens show for `COC(=O)C1=C(C)N(Cc2ccc(C(F)(F)F)cc2)C(=NCC2CC2)NC1c1ccccc1C(F)(F)F` (configuration not stated)?
TbREL1 primary: 14.4*; TbREL1 conf: 15.9*

Results for COc1cc(O)c2c(=O)c3c(O[C@H]4O[C@@H](CO)[C@H](O)[C@@H](O)[C@@H]4O)ccc(O)c3oc2c1 ?
TbREL1 primary: -2.7

Results for CC1=C(C(=O)N(C(C)C)C(C)C)CC(CC(=O)NCCCN(C)C)C(=O)N1Cc1ccc(C(C)(C)C)cc1 (configuration not stated) ?
TbREL1 primary: 17.3*; TbREL1 conf: 11.0

How did Cc1cccc(NC(=O)C2CCCN2S(=O)(=O)c2cccnc2)c1C (configuration not stated) do in these assays?
TbREL1 primary: 1.8

How did CCN1CCN(CC(=O)Nc2cc(C(F)(F)F)ccc2OCCOC)CC1 do in these assays?
TbREL1 primary: 15.1*; TbREL1 conf: 4.8

Results for Cc1ccc(CN2CCCCC(NC(=O)Nc3ccccc3-c3ccccc3)C2=O)cc1 (configuration not stated) ?
TbREL1 primary: -2.6

Results for CN1CCCCC(NC(=O)c2cccc(C(F)(F)F)c2)C1=O (configuration not stated) ?
TbREL1 primary: -0.5

What do the screens show for `COc1cccc(Nc2cc(C)nc3ccccc23)c1`?
TbREL1 primary: 2.8

What do the screens show for `COC(=O)[C@]12C[C@H](CC(=O)N3CCCCC3)C(=O)N(Cc3cccc4ccccc34)C1=C[C@H](C(C)C)O[C@@H]2C1CC1`?
TbREL1 primary: -2.3

How did CCOC(=O)CC[C@H](NC(=O)[C@@H]1CC=C[C@@H]2CCN(Cc3ccc(Cl)cc3)C(=O)[C@@H]21)C(=O)OCC do in these assays?
TbREL1 primary: 1.9

What do the screens show for `CC(C)CN(CC(C)C)C(=O)c1ccc2c(c1)NC(=O)C(C)(C)O2`?
TbREL1 primary: -3.4

Results for COc1ccc(C(C(=O)N(C)C2CCCC2)N(Cc2ccc(F)cc2)C(=O)c2ncn[nH]2)cc1OC (configuration not stated) ?
TbREL1 primary: -2.0

What do the screens show for `Cc1cc(C)cc(N(CC(=O)NC2CCC(C)CC2)S(=O)(=O)c2ccc(C(C)(C)C)cc2)c1` (configuration not stated)?
TbREL1 primary: 0.9

Results for CCCC1CCC2(CC1)CCC2OC(=O)Nc1ccc2c(c1)OCO2 (configuration not stated) ?
TbREL1 primary: -0.9

High-throughput results deposited in PubChem by The Scripps Research Institute Molecular Screening Center.
